Screening results: PubChem, National Center for Advancing Translational Sciences (NCATS)
Only some compounds are listed: those with a hit (about 21% of all), similar ones and a draw of the others.
IL-1B inflam inh – inhibitors of inflammasome signaling (IL-1 beta secretion). THP-1 LPS/ATP IL-1B secretion, AlphaLISA, 16 h; hits give low values. activity change, % at 57.5 µM. actives 4.7% (n = 360,000). AID 743279; in the data active means activity change below about -50%; inconclusive means mostly about -30% to -49%
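Secreted IL-1B measured by AlphaLISA bead assay after 16 h compound exposure of THP-1 cells; compounds (final up to 57.5 uM) added 1 h before LPS (250 ng/mL) and ATP (1.25 mM) stimulation; lower signal means less secretion.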
VP16 counter – Gal4-VP16 reporter inhibition counter-screen; Potency, µM (doses to about 53.6 µM), inactives show top-dose activity, negative = inhibition, actives largely listed as inhibitors; actives 3.5% (n = 310,000); Drosophila S2 Gal4-VP16 UAS-luciferase, luminescence, 20 h;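 further: Gal4-VP16 expression switched on by copper sulfate through the metallothionein promoter; potency means the concentration at half of the fitted maximal effect; nearly all actives have a fitted effect of over 50% in size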
DT40 TDP1 CPT – growth inhibition of DT40 Tdp1-/-;hTDP1 cells with camptothecin (screen for TDP1 inhibitors) | chicken DT40 Tdp1-/-;hTDP1 cells + 20 nM CPT, ATP luminescence, 48 h | Potency, µM (titrated, usually from 46.2 µM), inactives show top-dose activity change, negative = growth inhibition, actives largely listed as inhibitors | actives 12% (n = 420,000); further: potency means the concentration at half of the fitted maximal effect; nearly all actives have a fitted effect of over 55% in size
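Chicken DT40 Tdp1-/- cells complemented with human TDP1, 400 cells/well, exposed to compounds plus 20 nM camptothecin for at least 48 h at 37 C; viability read as ATP content by CellTiter-Glo luminescence.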
RORgamma inh – ROR gamma (mouse) transcription inhibition | P51450 | Drosophila S2 Gal4-RORgamma UAS-luciferase reporter, 20 h | Potency, µM (top dose mostly 53.6 µM), for the others: at the highest dose activity change, negative = inhibition, hits mostly inhibitors | actives 5.4% (n = 310,000) | AID 2551; further: potency means the concentration at half of the fitted maximal effect; nearly all actives have a fitted effect of over 60% in size
Target sequence (P51450 whole entry, looked up, the tested form may be a part): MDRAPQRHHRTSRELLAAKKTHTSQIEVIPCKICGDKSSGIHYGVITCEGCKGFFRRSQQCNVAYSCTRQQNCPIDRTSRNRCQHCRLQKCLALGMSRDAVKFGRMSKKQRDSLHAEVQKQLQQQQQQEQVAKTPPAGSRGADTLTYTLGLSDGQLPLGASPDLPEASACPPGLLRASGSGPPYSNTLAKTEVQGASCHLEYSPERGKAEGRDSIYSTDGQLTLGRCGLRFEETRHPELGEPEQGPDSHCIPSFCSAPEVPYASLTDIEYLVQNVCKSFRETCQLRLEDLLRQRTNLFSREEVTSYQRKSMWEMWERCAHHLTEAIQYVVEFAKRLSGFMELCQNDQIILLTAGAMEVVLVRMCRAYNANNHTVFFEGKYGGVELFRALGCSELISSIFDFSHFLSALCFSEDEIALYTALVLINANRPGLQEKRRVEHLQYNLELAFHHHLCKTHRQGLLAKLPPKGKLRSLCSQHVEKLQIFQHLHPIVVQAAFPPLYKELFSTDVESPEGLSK
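Drosophila S2 cells stably expressing Gal4-DBD/mouse RORγ fusion under metallothionein promoter plus UAS-luciferase; compound 1 h, then 700 uM CuSO4 induction for 20 h at ambient temperature; inhibition read as reduced luminescence.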
ELG1 DNA repair – ELG1-dependent DNA repair inhibition; HEK293T ELG1-luciferase reporter, luminescence, 16 h; DNA damage induced by 5-fluorouridine; Potency, µM (titrated, usually from 46.1 µM), for inactives: at the top dose activity change, negative = inhibition, hits mostly inhibitors; actives 2.3% (n = 330,000); further: potency means the concentration at half of the fitted maximal effect; nearly all actives have a fitted effect of over 55% in size
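DMSO vehicle served as the neutral condition. Each well held 2,000 cells given 5-fluorouridine plus compound; after 16 hr at 37 °C/5% CO2, ONE-Glo was added and luciferase measured 30 min later.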
DT40 TDP1 no CPT – qHTS for Inhibitors of human tyrosyl-DNA phosphodiesterase 1 (TDP1): qHTS in cells in absence of CPT; DT40 Tdp1-/- hTDP1 cells, no CPT, ATP luminescence, 48 h; AID 686978, 2013; actives 15% (n = 420,000); Potency, µM (doses to about 46.2 µM), inactives show at the highest dose activity change, negative = growth inhibition, usual class: inhibitors; further: potency means the concentration at half of the fitted maximal effect; nearly all actives have a fitted effect of over 55% in size
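Growth of hTDP1-complemented DT40 Tdp1-knockout cells is measured by ATP luminescence after at least 48 hr compound exposure at 37 °C, with DMSO substituting for the 20 nM CPT used in the parallel screen.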
Active calls of the source: *; u = inconclusive; x = no result given; [ ] = remark or other dose. Unless noted, the call rests on the fitted dose curve; in most records, active means well fitted curve in the direction sought with a large enough effect; inconclusive means small, poorly fitted or top-dose-only effect, or another doubt; inactive means no such curve, though single readings can be large; an effect the other way counts as inactive or inconclusive. On the % scale 0 is the no-effect control and ±100 the full control effect.

SMILES	IL-1B inflam inh	VP16 counter	DT40 TDP1 CPT	RORgamma inh	ELG1 DNA repair	DT40 TDP1 no CPT
COc1ccc(Nc2nc(Cl)nc(Nc3ccc(OC)cc3)n2)cc1	-24	u	-6%	-21%	-1%	u
c1ccc(CN2CCC(Nc3nc(-c4ccccc4)nc4ccccc34)CC2)cc1	-52*	-3%	11%	-39%	u	u
CN(C(=O)c1ccc(-c2nn(C)c(=O)c3ccccc23)cc1)C1CCCCC1	u	-1%	13µM*	15%	u	16µM*
CC(O)C(=O)O (stereo not drawn)	x	1%	0%	12%	x	-11%
COn1c(SCc2ccc(C)cc2C)nc2ccccc2c1=O	7	1%	21µM*	u	-7%	18µM*
CCCCN(C)C(=O)c1sc(=O)n(Cc2ccc(Cl)c(Cl)c2)c1C	0	x	u	x	x	21µM*
O=C(Cn1c(=O)oc2ccc(Cl)cc21)Nc1ccon1	-3	0%	8%	-16%	22%	-2%
Cc1ccc(C)c(N2CCN(C(=O)c3ccc4c(Cl)c5c(nc4c3)CCCC5)CC2)c1	x	x	16µM*	x	x	u
COc1cccc(C(CNc2ccc(S(=O)(=O)N3CCN(C)CC3)cc2[N+](=O)[O-])N(C)C)c1 (stereo not drawn)	-16	x	23µM*	x	4%	u
COc1ccc(CCNc2oc(-c3ccc(OC)c(OC)c3)nc2C#N)cc1	-4	-3%	11µM*	-2%	u	u
Cc1cc(N2CCCCC2)nc2ccc(NC(=O)CCC(=O)N3CCN(c4ccccc4)CC3)cc12	x	x	u	x	x	21µM*
COc1ccc(C2C(C#N)=C(C)NC(C)=C2C#N)c(OC)c1	2	-18%	4%	-26%	11%	9%
COc1ccccc1N1CCN(C(=O)c2c(-c3c(F)cccc3Cl)noc2C)CC1	45	x	23µM*	x	u	13µM*
O=C(Cc1ccc2c(c1)OCO2)N1CCOc2ccc(CN3CCOCC3)cc2C1	x	x	2%[9.04 µM]	x	x	-17%
Cc1cccc(NC(=O)CC2C(=O)NCCN2C(=O)Nc2ccc(Cl)cc2)c1 (stereo not drawn)	u	-9%	u	24%	u	-26%
O=[N+]([O-])c1ccc(C2CC(c3ccccc3)=Nc3ccccc3S2)cc1 (stereo not drawn)	-20	u	u	-82%	18%	21µM*
COc1cc2ncnc(NCc3ccccc3)c2cc1OC	u	-10%	u	-38%	u	u
CC(C)c1nc2ccc(C(=O)Nc3ccccc3F)cc2o1	x	x	7.3µM*	x	x	5.8µM*
Cc1ccc2nc(SCC(=O)NCc3ccccc3)nc(=O)n2c1	-16	x	-19%	x	u	u
O=C(c1cccs1)N1CCc2ccccc21	0	x	-17%	0%[0.365 µM]	u	-8%
N#CC1=C(S)N(c2ccc(F)cc2)C(c2cccs2)NC1=O (stereo not drawn)	13	2%	8.2µM*	u	-1%	u
O=C1[C@@H]2Cc3c([nH]c4ccccc34)C(c3cccc(Br)c3)N2C(=O)CN1C1CCN(Cc2ccccc2)CC1 (stereo partly drawn)	-64*	u	u	u	u	21µM*
O=S(=O)(c1ccccc1)N1CCN=C1SCc1ccc(Cl)c(Cl)c1	-29	-28%	13µM*	u	9%	18µM*
O=S(=O)(Nc1nc2ccccc2nc1NCc1ccco1)c1ccc(F)cc1	70	-9%	-23%	28%	15µM*	-11%
Cc1ccc(C(=O)N2CC=C(c3ccccc3)CC2)o1	-21	x	u	x	0%	u
SMILES	IL-1B inflam inh	VP16 counter	DT40 TDP1 CPT	RORgamma inh	ELG1 DNA repair	DT40 TDP1 no CPT
CCCCCCCCN1N=N[C@H]2[C@H]1[C@@H]1C[C@H]2N(C(=O)OC(C)(C)C)O1	-14	x	u	x	-9%	u
C[C@H]1CCCCO[C@H](CN(C)S(=O)(=O)c2cn(C)cn2)[C@@H](C)CN([C@@H](C)CO)C(=O)c2cc(NS(=O)(=O)c3ccccc3)ccc2O1	4	x	8%	x	x	-3%
Cc1ccc(-c2nc3sc4c(c3c(=O)n2N)CC(C)(C)OC4)cc1	u	10%	-17%	-40%	12%	u
COc1ccc(NC(=O)Cn2c(C)cc(=O)c3ccccc32)cc1	39	u	10µM*	14%	-28%	12µM*
Cc1ccc(C)c(N(C(=O)CCC(=O)Nc2cc(C)on2)C(C(=O)NC2CCCC2)c2ccco2)c1 (stereo not drawn)	-6	-3%	16µM*	41%	-21%	23µM*
COc1ccc(-c2nnc(SCC(=O)NC(=O)NCc3ccco3)o2)cc1	55	u	-4%	7.9µM*	5%	-22%
O=S1(=O)CCOC[C@H](CC2CCCCC2)N1Cc1ccccc1F	-16	1%	u	-2%	-7%	20µM*
CC(C)(C)c1ccc(C(=O)C2CCCN(C(=O)CN3CCCC3=O)C2)cc1 (stereo not drawn)	40	-17%	u	65%	-17%	u
CN(C)CCCc1cc(C(=O)Nc2ccc(-c3ccncc3)cc2)ccc1O	x	9%	u	-9%	x	u
Cc1ccc(NC(=S)N(CCN(C)C)C(C)c2ccco2)c(C)c1 (stereo not drawn)	-14	2%	u	-37%	-3%	u
CCc1ccc(CN(Cc2cn[nH]c2-c2ccc(OC)cc2)C(=O)Nc2cc(Cl)ccc2OC)cc1	x	x	16µM*	x	x	23µM*
Cc1ccc(NC(=O)C2CCN(S(=O)(=O)c3ccc4[nH]c5c(c4c3)CCCCC5)CC2)cc1	x	x	13µM*	x	x	15µM*
CC1CCN(c2cc(N)c(Cl)cc2[N+](=O)[O-])CC1	-78*	16%	-3%	33%	29%	-22%
COC(Cc1nnc(SC)n1-c1ccccc1)OC	11	4%	14%	5%	10%	-3%
CCOc1ccc(CCN2C(=S)N([C@@H](CC(C)C)CN3CCCC3CN3C(=S)NC[C@@H]3Cc3ccccc3)C[C@@H]2CC(C)C)cc1 (stereo partly drawn)	78	x	u	x	x	16µM*
COc1ccc(OC)c(NC(=O)C(C#N)=Cc2ccco2)c1	3	x	-19%	x	x	-26%
CCCCC[C@H](O)/C=C/C=C\C=C\[C@@H](O)C/C=C\CCCC(=O)O	x	-10%	x	7%	x	x
C=CCC1C=CC(OC(=O)OCC)C(COC(=O)OCC)O1 (stereo not drawn)	x	-4%[10 µM]	x	0%[10 µM]	x	x
CCOC(=O)[C@@H]1CSCCS(=O)(=O)N1Cc1ccccc1Br	39	x	-29%	x	x	-24%
